Results on 97 compounds are retold here after ChEMBL document CHEMBL3988442, “University of Dundee, Small-Polar-MMV Screening Library” (2021).

Screen size: about 69,000 compounds; about 950 (1.4%) showed an effect of 50% or more. Shown is part of a subset that was picked to be rich in strong results.

This assay deals with Mycobacterium tuberculosis. Briefly: Cornell M. t heat shock assay. Also: in the data most compounds retested in dose-response had high values. It is filed as functional, organism-based. On the set-up: dose or concentration left out as unconfirmed.
Turning to `C[C@@H]1CN(CCc2ccccc2)C[C@]12CCN(CC(=O)N(C)C)C2=O.O=C(O)C(F)(F)F`, the “Percent Effect” value was 2.052%. As for `CCOCC1CN(Cc2cnn(C)c2)Cc2c1cnn2CC.O=C(O)C(F)(F)F` (configuration not stated), the figure is -24.32%; as for `Cc1cc(CN2CCCC2c2noc(C3CC3)n2)c2ccccc2n1` (configuration not stated), 31.64%.

In the case of `Cc1noc(NC(=O)c2cccc(Br)c2)n1`, the “Percent Effect” value was 106.8%. Under `CC(C)CCNc1nc(C(=O)NC2CC2)cs1` stands 15.23%. As for `COCC(C)NCc1ccc2[nH]c(C)c(C)c2c1` (configuration not stated), the figure is -11.87%; as for `CC(=O)Nc1ccc(OCc2noc(C(=O)N3CCCCC3)n2)cc1`, 65.04%; as for `Cl.O=C(CCc1cccc(C2CCNCC2)n1)N1CCCCC1`, -1.304%. As for `c1cncc(-c2ccc3c(c2)C2(CCNCC2)CC3)c1`, the figure is -40.79%; as for `O=C(NCc1ccco1)[C@H]1COC[C@H]2CN(Cc3ccccn3)C[C@H]21.O=C(O)C(F)(F)F.O=C(O)C(F)(F)F`, -5.073%; as for `O=C(O)C(=O)O.c1coc(CN2CCC(c3ccc4c(c3)OCO4)CC2)c1`, 5.355%.

On to `CC(C)(C)OC(=O)N1CC(=O)N(Cc2ccco2)CC(O)C1` (configuration not stated), for which the “Percent Effect” value is 11.64%.

Turning to `COc1cccc(CN2CCC3(CC2)CCN(C(=O)[C@@H]2CCCO2)C3)c1.O=C(O)C(F)(F)F`, the “Percent Effect” value is listed as -4.383%. As for `Cl.Cl.O=C(NCc1cncc2c1CCN(C1CCOCC1)C2)c1ccco1`, the “Percent Effect” value came to 7.016%. In the case of `COC(=O)CCc1c(C)nn(-c2nc(C)cc(=O)[nH]2)c1C`, the “Percent Effect” value was 103.1%. Take `CCS(=O)(=O)N1CCC2(CCCN(Cc3cc(OC)ccc3F)C2)C1` (configuration not stated): the “Percent Effect” value is 24.11%. Under `Cc1cnc(CNC(=O)[C@@]23CCO[C@@H]2CCNC3)cn1.O=C(O)C(F)(F)F` stands 23.9%; under `CC(C)c1cnc(CNc2c(F)cccc2-n2cccn2)o1`, 8.854%; under `FC(F)Oc1ccccc1CN1CCCC(c2nccn2CC2CC2)C1` (configuration not stated), 23.85%. Under `CC(C)N1CCc2c(C(=O)N3CCOCC3)nn(C)c2C1.O=C(O)C(F)(F)F` stands 1.567%; under `Cc1ncc(CN(C)Cc2nc3cc(Cl)ccc3n2C)s1`, 61.31%. As for `COc1ccc(CNCC2CCN(c3ccccc3OC)C2)cc1O` (configuration not stated), the figure is 2.532%; as for `O=CO.c1cc2nccc(CC3CCCN(Cc4c[nH]cn4)CC3)c2cn1` (configuration not stated), -8.502%.

Take `CN(Cc1ccccc1OC(F)(F)F)C(=O)C1CCCN(C(N)=O)C1` (configuration not stated): the “Percent Effect” value was 92.25%. As for `CN(C)CCOCc1nnc2n1CCN(CC1CC1)CC2.O=C(O)C(F)(F)F.O=C(O)C(F)(F)F`, the figure is -19.96%; as for `CN(CCCOc1ccccc1)Cc1nccn1C`, -13.65%. Under `Cc1c(CN2CC[C@@H](N3CCC(O)CC3)[C@H](O)C2)[nH]c2ccc(Cl)cc12` stands 15.96%; under `CN(Cc1cn2c(n1)CN(CC1CC1)CC2)Cc1ccco1.O=C(O)C(F)(F)F.O=C(O)C(F)(F)F`, 9.036%; under `Cc1nc(CN2CCc3nc(NC(C)C)nc(C)c3C2)cs1`, 99.63%. Consider `O=C(Cn1cccc2cc(-c3ccc(F)cc3)nc1-2)N1CCC(O)CC1`, for which the “Percent Effect” value is recorded as -13.39%. As for `O=C(CN1CCN(c2ccc3nncn3n2)CC1)NC1CCCC1`, the figure is 59.84%; as for `O=c1cc(CN2C[C@H]3CC[C@@H]2CN(Cc2ccccc2)C3)[nH]c(=O)[nH]1`, -10.28%.

With `Cc1cnn(CC2CN(CCCS(C)(=O)=O)CCO2)c1` (configuration not stated), the “Percent Effect” value came to 7.266%. As for `CCN(Cc1ccncc1)c1cc(C2CCNCC2)nc(C)n1`, the figure is -13.1%. Take `Cc1ccc(-c2nc(CN3CCc4cnc(C)nc4C3)no2)cc1`: the “Percent Effect” value is 7.068%. Under `CC(C)c1n[nH]c(C(=O)Nc2cc[nH]n2)c1Br` stands 4.113%; under `CN1CCN(Cn2nc(-c3cccs3)ccc2=O)CC1`, 6.699%.

Consider `CCCNCc1ncc(C)c(OC)c1C`, for which the “Percent Effect” value came out at -10.29%. As for `Cc1ncc(CNCCO)c2cc(C(=O)c3ccc(Br)cc3)oc12.Cl`, the figure is 80.79%. For the compound `Cc1cnn(CCNCc2csc(-c3ncccn3)n2)c1`, the “Percent Effect” value is -10.75%. As for `CCC(=O)N1CCC2(CC1)c1nc[nH]c1CCN2S(C)(=O)=O`, the figure is -7.001%; as for `Cc1cnc(NS(=O)(=O)c2cccc(C#N)c2)s1`, -32.7%. As for `Cc1oncc1C(=O)N[C@@H]1CN(CC2CC2)C[C@@H]2CCCO[C@@H]21.O=C(O)C(F)(F)F`, the figure is 28.88%. As for `CCCC(=O)N1C[C@@H]2CCN(c3cnccn3)C[C@@H]2C1.O=C(O)C(F)(F)F`, the figure is -8.378%.

`CCc1noc(CSc2n[nH]c(-c3ccccn3)n2)n1`: the “Percent Effect” value stood at 92.11%.

Turning to `O=C(O)C(F)(F)F.O=C(c1ccsc1)N1CCO[C@@H]2CN(Cc3nccs3)C[C@@H]2C1`, the “Percent Effect” value amounted to 10.37%. Under `COc1ccc(CC(=O)NCC(O)c2sccc2C)cc1OC` (configuration not stated) stands 0.2606%. As for `O=C(O)C(F)(F)F.c1cc(CN2CCc3c(nnn3CC3CC3)C2COCC2CC2)co1` (configuration not stated), the figure is -36.71%; as for `COCCNC(=O)c1cc(-c2cc[nH]n2)n2ccccc12.O=C(O)C(F)(F)F`, -6.749%. As for `Cc1ccc(CN2CCC(O)(Cn3ccc4ncccc43)CC2)o1.Cl`, the “Percent Effect” value was -13.38%.

For the compound `Cc1cc2nc(C(C)C)cc(NCc3ccncc3)n2n1`, the “Percent Effect” value is 10.36%. As for `O=C(O)C(F)(F)F.O=S1(=O)c2ccccc2C2(CCN(Cc3ccccc3)C2)N1CC1CC1` (configuration not stated), the figure is 20.71%; as for `Cl.O=C1CC2(CCCNC2)C(=O)N1Cc1cccc(F)c1` (configuration not stated), -11.34%; as for `CC(C)C(=O)N1CCN(Cc2ccccn2)CC2(CC(=O)N(C)C2)C1.O=C(O)C(F)(F)F.O=C(O)C(F)(F)F` (configuration not stated), -3.72%. As for `CN(C)CCNC(=O)c1sc2ccccc2c1C1CCC(CN)CC1.Cl` (configuration not stated), the figure is 20.1%; as for `O=C(CN1CCc2sccc2C1)Nc1ccnc2ccnn12`, 101.6%; as for `Cn1c2c(ccc1=O)CCN(Cc1ccoc1)CC2.O=C(O)C(F)(F)F`, -16.65%. As for `COc1ccc(Cl)cc1CS(=O)(=O)Cc1nc(C)no1`, the figure is 62.62%; as for `Cc1cnc(Nc2cccc(C3CCCN3Cc3cn(C)nc3C)n2)s1` (configuration not stated), 104.4%; as for `CN(C)C(=O)CC1CC2(CCN(CC3CC3)CC2)Oc2ccccc21.O=C(O)C(F)(F)F` (configuration not stated), 11.01%. For the compound `CCc1cnc(CN(C)C2CCN(CCc3ccccn3)C2)o1` (configuration not stated), the “Percent Effect” value came out at 105.9%. Under `Cc1ccccc1Oc1ncccc1CNS(=O)(=O)N(C)C` stands -10.74%; under `CNc1cc(C)nc(C2CCN(CCO)CC2)n1`, -3.64%; under `COc1c(CNC2CCCOc3ccccc32)c(C)nn1C` (configuration not stated), -2.184%. Under `c1cnnc(N2CCCC2CNc2nc3ccccc3o2)c1` (configuration not stated) stands -7.44%; under `Cc1cccc2c1OCCCC2NCc1nccn1Cc1ccccc1` (configuration not stated), 104.4%; under `O=C(O)C(F)(F)F.O=C(c1ccc[nH]1)N1CCc2c(COCC3CC3)cncc2C1`, -0.4009%.

For the compound `Cn1ccnc1C(NCc1ccccc1)c1ccc(F)cc1` (configuration not stated), the “Percent Effect” value is listed as 113.8%.

As to `O=C(NC1CC1)C1=CC2(CCN(CC3CC3)CC2)c2ccccc21.O=C(O)C(F)(F)F`, the “Percent Effect” value was -12.48%.

Take `Clc1cccc(CNC2CCN(CCc3ccncc3)CC2)c1`: the “Percent Effect” value was -16.56%.

On to `Clc1ccccc1C1(c2ccnc(-c3ncccn3)n2)CCNCC1`, for which the “Percent Effect” value is reported as -0.2715%.

In the case of `COc1ncccc1CN1C[C@H]2C[C@@H](C(=O)NCC3CC3)N(C)[C@H]2C1.O=C(O)C(F)(F)F.O=C(O)C(F)(F)F.O=C(O)C(F)(F)F`, the “Percent Effect” value is reported as -0.5017%. Under `CCCc1ccc(N2CCN(Cc3nc4ccccc4n3C)CC2)cc1` stands 103%. As for `CC(C)NC(=O)N1CC(=O)c2sc(NC3CCCCC3)nc2C1`, the figure is 1.144%; as for `CC(NCCn1c(=O)oc2ccccc21)c1ccccn1` (configuration not stated), 5.47%; as for `CC(=O)NCc1noc2c1CN(Cc1cccs1)CC2`, 18.13%. As for `COCCNC(=O)[C@H]1CO[C@H]2CCN(Cc3cccs3)C[C@H]2C1`, the figure is 78.89%. On to `O=C(O)C1(Oc2ccc3c(c2)OCO3)CCN(C2CCOCC2)CC1`, for which the “Percent Effect” value is listed as -2.757%. As for `Cc1noc([C@@H]2CC[C@@H]3[C@@H](CCN3S(=O)(=O)c3ccccc3)O2)n1`, the figure is -26.97%; as for `Cc1ccc(-c2nc(CNC(C)Cn3cccn3)cs2)o1` (configuration not stated), 55.14%. For `CS(=O)(=O)N1CCCC1c1cccc(Cc2ccccc2F)n1` (configuration not stated), the “Percent Effect” value is recorded as -7.758%. In the case of `CCNc1ncc(C(=O)N2CCOC(CCCc3ccccc3)C2)cn1` (configuration not stated), the “Percent Effect” value was 13.88%.

On to `CC(=O)N1N=C(c2ccncc2)OC1C(=O)N(C)CCc1ccccc1` (configuration not stated), for which the “Percent Effect” value is recorded as 106%. Under `Fc1cnc(N2CCCn3cnc(COc4cccnc4)c3C2)nc1.O=C(O)C(F)(F)F` stands 9.371%; under `Cc1nc(COCC2CN(C(N)=O)Cc3nccn3C2)cs1.O=C(O)C(F)(F)F` (configuration not stated), -0.7889%; under `CCO[C@H]1CN(CC2CCOCC2)[C@@H]2CCCO[C@H]12.O=C(O)C(F)(F)F`, 43.93%. Under `O=C(NC1(c2nccs2)CCCC1)c1cc(C2CC2)on1` stands 7.107%; under `CN1CCN(C)C2(CCN(Cc3ccsc3)CC2)C1=O.O=C(O)C(F)(F)F`, -19.83%. As for `c1ccc(OCc2nc(CNCCn3cccn3)cs2)cc1`, the figure is 46.73%; as for `Cc1nc(CN2CCOCC3(CCN(c4ncccn4)CC3)C2)cs1.O=C(O)C(F)(F)F`, -11.45%; as for `COc1cccc2c(C)c(C(=O)N3CCNCC3C(N)=O)[nH]c12.Cl` (configuration not stated), -6.521%. As for `CCS(=O)(=O)N1CCOCC2(CCN(c3ccccn3)C2)C1.O=C(O)C(F)(F)F` (configuration not stated), the “Percent Effect” value was -24.76%.

On to `Cc1ccc(C)c(NC(=O)C(C)N2CCCN(c3nccs3)CC2)c1` (configuration not stated), for which the “Percent Effect” value was 26%.

On to `CCCN1C[C@H]2CC[C@@H]1CN(Cc1ccc(-n3cccn3)cc1)C2`, for which the “Percent Effect” value is 105.3%. As for `N#CCCN(CCC#N)C(=O)c1ccc(OCC2CC2)cc1`, the figure is 94.69%; as for `O=C([C@@H]1CCCO1)N1CCOCC2(CCN(Cc3cccnc3)C2)C1` (some centres not stated), 51.35%; as for `O=C(O)C(F)(F)F.O=C1CC[C@H]2[C@H](CCN2c2ncc(F)cn2)N1c1ccccc1`, 11.33%.
